Source: PubChem (The Scripps Research Institute Molecular Screening Center)
Most compounds without a hit are left out; they make up all but 2.3% or so of the library.
CHO-K1 Ca PAM – nonselective activator or artifact in parental CHO-K1 calcium assay | AID 602247 | 360,000 compounds, 0.02% hits | ATP EC20, Fluo-8 calcium fluorescence; 0% at ATP EC20, 100% at ATP max | activation, % at 3 µM;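 active = activation above the run cutoff, the mean activation of all test compounds plus 3 SD, cut at about 40% in these data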;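 note: peak over basal fluorescence ratio in a 140 s read after ATP addition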
M1 antag – human CHRM1 antagonism | 360,000 compounds, 1.3% hits | inhibition, % at 3 µM | CHO-K1 hM1, Fluo-8 calcium fluorescence, ACh EC80 antagonist | P11229;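 active = percent inhibition above its own plate's cutoff, namely the mean of that plate's compound wells plus 3 SD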;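 note: peak over basal fluorescence ratio during 140 s after agonist addition; 0% = ACh EC80 plus DMSO and 100% = DMSO alone without agonist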
Target sequence (P11229 whole entry, looked up): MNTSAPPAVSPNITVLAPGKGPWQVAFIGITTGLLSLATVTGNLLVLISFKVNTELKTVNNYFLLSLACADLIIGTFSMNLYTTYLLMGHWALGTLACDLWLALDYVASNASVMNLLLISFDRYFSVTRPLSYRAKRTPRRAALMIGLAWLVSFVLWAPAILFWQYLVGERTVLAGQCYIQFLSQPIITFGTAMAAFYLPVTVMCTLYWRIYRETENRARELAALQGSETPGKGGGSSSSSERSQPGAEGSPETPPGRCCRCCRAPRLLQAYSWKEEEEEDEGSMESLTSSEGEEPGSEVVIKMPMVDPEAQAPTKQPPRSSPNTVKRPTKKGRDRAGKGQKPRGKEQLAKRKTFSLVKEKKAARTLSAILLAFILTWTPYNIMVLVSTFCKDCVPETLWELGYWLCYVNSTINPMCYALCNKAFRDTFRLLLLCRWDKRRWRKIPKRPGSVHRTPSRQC
M1 ag parental – nonselective activator or artifact in parental CHO-K1 cells; Fluo-8 calcium fluorescence; scaled to maximal ATP response, vehicle zero; activation, % at 3 µM; 360,000 compounds, 0.48% hits; in the data active = activation above about 15%;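 note: untransfected CHO-K1 host cells lacking M1 receptor as counterscreen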
M1 PAM – positive allosteric modulators of human M1 muscarinic receptor. P11229. CHO-K1 hM1, Fluo-8 calcium fluorescence, ACh EC20; 0% = ACh EC20, 100% = maximal ACh. activation, % at 3 µM. 360,000 compounds, 0.088% hits; in the data active = activation above about 19%, passing the limit was not always enough
CHO-K1 Ca antag – nonselective inhibitor or artifact in parental CHO-K1 cells; 360,000 compounds, 0.6% hits; inhibition, % at 3 µM; ATP-induced calcium, Fluo-8 fluorescence; AID 602250;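 active = inhibition above a per-plate cutoff, the plate's mean sample inhibition plus 3 SD, cut at about 24% in these data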;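 note: 0% = DMSO plus EC80 ATP and 100% = DMSO alone without ATP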
CHRM1 agonist – human M1 muscarinic receptor agonism | P11229 | AID 588814 | activation, % at 3 µM | CHO-K1 hM1, Fluo-8 calcium fluorescence, agonist mode; 0% DMSO, 100% acetylcholine EC100 | 360,000 compounds, 0.33% hits;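 active = activation above the run's mean compound activation plus 3 SD, cut at about 16% in these data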;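 note: peak over basal fluorescence ratio within a 140 s kinetic read after compound addition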
* hit, by the source's call.

Results for CC1CCCCN1CC(=O)NC(c1ccccc1)c1ccccc1 (stereo unspecified) ?
CHO-K1 Ca PAM: 13; M1 antag: 60*; M1 ag parental: 0; M1 PAM: -38; CHO-K1 Ca antag: -2; CHRM1 agonist: -16

Results for O=C(COC(=O)C1CC(O)CN1C(=O)Oc1ccccc1)c1ccc(Br)cc1 (stereo unspecified) ?
CHO-K1 Ca PAM: 23; M1 antag: -3; M1 ag parental: 0; M1 PAM: 8; CHO-K1 Ca antag: -6; CHRM1 agonist: -6

How did COC(=O)c1ccc2nc(NC(=O)C(C)(C)C)sc2c1 do in these assays?
CHO-K1 Ca PAM: 7; M1 antag: -6; M1 ag parental: 17*; M1 PAM: 1; CHO-K1 Ca antag: 8; CHRM1 agonist: -9

What do the screens show for `CC(C)CCNC(=S)Nc1ccc([N+](=O)[O-])cc1`?
CHO-K1 Ca PAM: -12; M1 antag: 18; M1 ag parental: 13; M1 PAM: -16; CHO-K1 Ca antag: 29*; CHRM1 agonist: -3

How did CSCCC(NC(=O)COc1ccccc1)C(=O)N1CCN(C(C)=O)CC1 (stereo unspecified) do in these assays?
CHO-K1 Ca PAM: 25; M1 antag: -16; M1 ag parental: 1; M1 PAM: 14; CHO-K1 Ca antag: -15; CHRM1 agonist: -2

Results for CC(CCc1ccc(O)cc1)NCCC(c1ccccc1)c1ccccc1 (stereo unspecified) ?
CHO-K1 Ca PAM: -15; M1 antag: 45*; M1 ag parental: 2; M1 PAM: -26; CHO-K1 Ca antag: 2; CHRM1 agonist: -5

Results for COc1ccc(CCC(=O)Nc2ccc(Cl)c(S(=O)(=O)N3CCCC3)c2)cc1 ?
CHO-K1 Ca PAM: 2; M1 antag: 5; M1 ag parental: 11; M1 PAM: 3; CHO-K1 Ca antag: 3; CHRM1 agonist: 4

Results for CC(C)(C)NC(=O)C(c1ccc(F)cc1)N(CCc1ccccc1)C(=O)c1ccn[nH]1 (stereo unspecified) ?
CHO-K1 Ca PAM: 2; M1 antag: 12; M1 ag parental: 15*; M1 PAM: -8; CHO-K1 Ca antag: 9; CHRM1 agonist: -7

What do the screens show for `Cc1ccc(C(C)C)c(OCCNC(=O)c2cncc(Br)c2)c1`?
CHO-K1 Ca PAM: 11; M1 antag: 4; M1 ag parental: 2; M1 PAM: 6; CHO-K1 Ca antag: -3; CHRM1 agonist: 3

What do the screens show for `O=S1(=O)CCC(NC(=S)Nc2ccc3ccccc3c2)C1` (stereo unspecified)?
CHO-K1 Ca PAM: -5; M1 antag: -10; M1 ag parental: 1; M1 PAM: 6; CHO-K1 Ca antag: -7; CHRM1 agonist: -2

How did N#Cc1cccc(C(=O)Nc2cccc(S(=O)(=O)N3CCCC3)c2)c1 do in these assays?
CHO-K1 Ca PAM: -10; M1 antag: 38*; M1 ag parental: 1; M1 PAM: -21; CHO-K1 Ca antag: 18; CHRM1 agonist: -6

What do the screens show for `CCOC(=O)C1(C)CCCN1C(=O)c1ccccc1F` (stereo unspecified)?
CHO-K1 Ca PAM: 14; M1 antag: -16; M1 ag parental: 0; M1 PAM: 13; CHO-K1 Ca antag: -1; CHRM1 agonist: 2

Results for O=C(Nc1ccccc1)c1ccccc1OCC(O)CN1C(=O)c2ccccc2S1(=O)=O (stereo unspecified) ?
CHO-K1 Ca PAM: 3; M1 antag: 50*; M1 ag parental: 4; M1 PAM: -14; CHO-K1 Ca antag: 11; CHRM1 agonist: -2

What do the screens show for `O=c1c2ccccc2ncn1-c1ccc([N+](=O)[O-])cc1[N+](=O)[O-]`?
CHO-K1 Ca PAM: -20; M1 antag: 2; M1 ag parental: 19*; M1 PAM: -8; CHO-K1 Ca antag: 2; CHRM1 agonist: 6

How did O=C(Nc1ccc(Cl)cc1)c1ccc(CN2CCc3ccccc3C2)cc1 do in these assays?
CHO-K1 Ca PAM: 6; M1 antag: 7; M1 ag parental: 2; M1 PAM: -10; CHO-K1 Ca antag: -2; CHRM1 agonist: -8

Results for O=C(CC(c1ccccc1)c1cc(Cl)ccc1O)N1CCCC1 (stereo unspecified) ?
CHO-K1 Ca PAM: 24; M1 antag: 4; M1 ag parental: 12; M1 PAM: -5; CHO-K1 Ca antag: -11; CHRM1 agonist: -4

What do the screens show for `CC(=O)c1c(C)[nH]c(C(=O)Nc2ccc(Cl)cc2)c1C`?
CHO-K1 Ca PAM: 4; M1 antag: 3; M1 ag parental: 16*; M1 PAM: -6; CHO-K1 Ca antag: -1; CHRM1 agonist: 6
